The results in this text go back to PubChem BioAssay (Tox21).

“And” between values parts separate entries of the source, which are not always exact repeats. Equal values may be shown once. Inconclusive results are not listed. Where a call stands in place of a potency, no number is given. The source made the active and inactive calls. The call rests on the fitted dose curve; in most records, active means well fitted inhibition curve with a large enough effect in the repeat runs; inconclusive means weak or mixed curves; inactive means no such curve, though single readings can be large or run the other way.
Potency means the concentration at half of the fitted maximal effect.

A short description of this experiment: qHTS assay to identify small molecule antagonists of the thyroid receptor (TR) signaling pathway (AID 743065). Further: nearly all actives have a fitted effect of over 55% in size. The note with it: GH3.TRE-Luc, T3-stimulated luciferase inhibition, 23.5 h; series mostly up to 70.3 µM; activity, negative = inhibition: at the top concentration. From the text: U.S. Tox21 Program National Center for Advancing Translational Sciences [NCATS] NIH Chemical Genomics Center [NCGC] U.S. Environmental Protection Agency [EPA] National Institutes of Environmental Health Sciences [NIEHS] National Toxicology Program [NTP] U.S. Food and Drug Administration [FDA] Tox21 Assay Overview: Thyroid receptor (TR), a nuclear hormone receptor, plays an important role in development, proliferation, differentiation, metabolism, brain function, and cardiovascular system. […] To profile the Tox21 10K compound library in TR signaling, a cell-based GH3-TRE-Luc assay (GH3.TRE-Luc cell line, developed by the laboratory of Dr. Albertinka J. Murk, Wageningen University) was used to measure the inhibition of TR. GH3 (rat pituitary tumor) cells stably expressing a TR activity sensor consisting of two TR response elements and a luciferase reporter gene.
Tox21 Assay Protocol Summary: GH3.TRE-Luc cells were dispensed at 1500 cells/4 uL/well into 1536-well white solid bottom plates using a Multidrop Combi dispenser (Thermo Fisher Scientific Inc., Waltham, MA). After the assay plates were incubated at 37 C for 4 hours, 23 nL of library compound or DMSO controls was transferred to the assay plates by a pintool station (Kalypsys, San Diego, CA), followed by addition of 1 ul of T3 (1 nM, final concentration in the wells) to stimulate TR transactivation. The assay plates were incubated at 37 C for 23.5 h, and then 1 uL of CellTiter-Fluor reagent (Promega, Madision, WI) of measuring cytotoxicity was added to each well using a Bioraptr Flying Reagent Dispenser (FRD) workstation (Beckman Coulter, Indianapolis, IN, USA). The plates were incubated at 37 C and 5% CO2 for additional 30 min, and fluorescence intensity was measured by a ViewLux plate reader (PerkinElmer, Shelton, CT). For measuring luciferase reporter gene activity, 4 uL of ONE-Glo Luciferase Assay reagent (Promega) was added to each well using a Bioraptr FRD (Beckman Coulter), followed by 30 min incubation at room temperature. The luminescence intensity of plates was recorded by a ViewLux plate reader (PerkinElmer, Shelton, CT).
Regarding `Cc1cccc(N)c1C`, the Potency result is “inactive”.

For the molecule `CNC(=O)O/N=C/C(C)(C)SC`, the Potency result is “inactive”.

On to `C[C@H]1C(=O)O[C@@H]2CCN3CC=C(COC(=O)[C@](C)(O)[C@]1(C)O)[C@H]23`, for which the Potency result is “inactive”.

As to `ClC(Cl)c1ccccc1`, the Potency result was “inactive”.

As to `Cc1ccc(N)cc1`, the Potency result is “inactive”.

As to `O=P1(NCCCl)OCCCN1CCCl` (stereo not given), the Potency result was “inactive”.

As for `Cc1cc(Cl)ccc1OC(C)C(=O)O` (stereo not given), the Potency result is “inactive”.

For `OC[C@@H](O)[C@H]1O[C@@H]2O[C@H](C(Cl)(Cl)Cl)O[C@@H]2[C@H]1O`, the Potency result is “inactive”.

`CCOc1ccc(N)cc1`: the Potency entry was “inactive”.

In the case of `COS(=O)(=O)OC`, the Potency entry was “inactive”.

Regarding `C=CCN=C=S`, the Potency entry was “inactive”.

As for `CNC(=O)O/N=C(\SC)C(=O)N(C)C`, the Potency result is “inactive”.

For `O=C(O)COc1ccccc1`, the Potency result was “inactive”.

As for `[N-]=[N+]=CC(=O)OC[C@H](N)C(=O)O`, the Potency result is “inactive”.

Regarding `OCCCCO`, the Potency result was “inactive”.

Turning to `CSc1nnc(C(C)(C)C)c(=O)n1N`, the Potency result was “inactive”.

As to `Sc1ccccc1`, the Potency entry is “inactive”.

Take `CC[N+](=O)[O-]`: the Potency entry is “inactive”.

Turning to `CCCCC(CC)C(=O)Cl` (stereo not given), the Potency result was “inactive”.

Turning to `CN(C)NC(=O)CCC(=O)O`, the Potency entry is “inactive”.

As for `FC(F)(F)c1ccc(Cl)cc1`, the Potency result was “inactive”.

Turning to `O=C(O)CCCc1ccc(N(CCCl)CCCl)cc1`, the Potency is 30.8 µM (active) and 27.3 µM (active).

In the case of `CNCC(O)c1ccc(O)cc1` (stereo not given), the Potency entry is “inactive”.

As for `Cc1cccc(C)c1NC(=O)CN1CCCC1=O`, the Potency result was “inactive”.

Turning to `CNC(=O)O/N=C/C(C)(C)S(C)=O` (stereo not given), the Potency entry was “inactive”.

With `ClCCOCCCl`, the Potency entry was “inactive”.

In the case of `Nc1cc(Cl)cc(Cl)c1`, the Potency entry was “inactive”.

In the case of `CC(=O)C1CCOC1=O` (stereo not given), the “activity, negative = inhibition” value is 8.66% [at 95 µM] (inactive).

As for `CCOC(=O)CC(SP(=O)(OC)OC)C(=O)OCC` (stereo not given), the Potency entry was “inactive”.

Regarding `C[C@]12CC[C@H](O)CC1=CC[C@@H]1[C@@H]2CC[C@]2(C)C(=O)CC[C@@H]12`, the “activity, negative = inhibition” value was -17.7% (inactive).

Turning to `Nc1cccc(Cl)c1`, the Potency result was “inactive”.

Turning to `N#Cc1ccccn1`, the Potency entry is “inactive”.

Regarding `Nc1nc(N)nc(NC2CC2)n1`, the Potency result is “inactive”.

On to `CN(C)C(=O)Cl`, for which the Potency entry is “inactive”.

For `COP(=S)(OC)SCN1C(=O)c2ccccc2C1=O`, the Potency entry is “inactive”.

As to `Oc1c(Br)cc(Br)cc1Br`, the “activity, negative = inhibition” value is 2.22% (inactive).

`c1ccc2c(c1)CCCC2`: the Potency entry was “inactive”.

Turning to `Nc1ncc([N+](=O)[O-])s1`, the Potency entry was “inactive”.

In the case of `Cl[C@H]1OCCO[C@@H]1Cl`, the Potency entry was “inactive”.

On to `N#CN=C(N)N`, for which the Potency result is “inactive”.
